Data from PubChem BioAssay AID651551 (Sanford-Burnham Center for Chemical Genomics, 2012).

Target: PEG-3 (UniProt Q6IN02)
Assay: GAPDH versus PEG-3 reporter suppression – cell-based, luminescence, counter-screen for PEG-3 promoter inhibitor project, SAR follow-up (AID 651551)
Settings: HeLa PEG-Prom / GAPDH luciferase reporter, 6 or 24 h, run 3, 24 h; at 99 µM (top of the series)

Row | Compound | inhibition % (higher = more inhibition)
1 | COc1ccc(-n2nc(C(=O)NCC(=O)Nc3cccc(OC)c3)c3ccccc3c2=O)cc1 | 8.99%
2 | O=C(Nc1nccs1)c1nn(-c2ccccc2)c(=O)c2ccccc12 | 29.1%
3 | Cc1nc(NC(=O)c2ccccc2)sc1-c1csc(Nc2ccccc2)n1 | 76.8%
4 | Cc1nc(NC(=O)c2ccccc2)sc1-c1csc(Nc2cccc(Cl)c2C)n1 | -61.4%
5 | O=C(Nc1nc2ccccc2s1)c1nn(-c2ccccc2)c(=O)c2ccccc12 | -21.2%
6 | Cc1cc(NC(=O)c2ccccc2C(F)(F)F)n(-c2nc3ccccc3[nH]2)n1 | 94.1%
